Test results: PubChem BioAssay (NCATS)
Results filed as inconclusive are left out. Active and inactive are the calls of the source. Unless noted, calls come from the whole dose curve.

What was measured:
[1] = qHTS drug screen for cell cycle checkpoint inhibitors in PARPi-resistant BRCA-mutant ovarian cancer cell lines. (AID 1963452); conditions: PEO1/OlaR viability, CellTiter-Glo luminescence, 96 h, stronger effect = lower value
Outline: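 PEO1, PEO4 and PEO1/OlaR ovarian cancer cells, 600 per well, exposed 96 h at 37C to a dilution series. Viability read by CellTiter-Glo luminescence, normalized to DMSO and empty wells; activity summarized as Z-AUC.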

[2] = molecular target: Cytochrome P450 3A4 (Homo sapiens) (UniProt P08684); assay: qHTS for inhibitors of CYP3A4 against the NCATS DSHEA and TCM libraries (AID 1919971; active = well fitted curve in the direction sought with a large enough effect; an effect the other way counts as inactive or inconclusive;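 note: % is set by controls: 0 for no effect and ±100 for the full control effect; inhibition lowers luminescence from luciferin made by CYP3A4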); conditions: recombinant CYP3A4 enzyme activity, luminescence qHTS; series mostly up to 34.1 µM
Cytochrome P450 3A4 (Homo sapiens), sequence (P08684 whole entry, looked up): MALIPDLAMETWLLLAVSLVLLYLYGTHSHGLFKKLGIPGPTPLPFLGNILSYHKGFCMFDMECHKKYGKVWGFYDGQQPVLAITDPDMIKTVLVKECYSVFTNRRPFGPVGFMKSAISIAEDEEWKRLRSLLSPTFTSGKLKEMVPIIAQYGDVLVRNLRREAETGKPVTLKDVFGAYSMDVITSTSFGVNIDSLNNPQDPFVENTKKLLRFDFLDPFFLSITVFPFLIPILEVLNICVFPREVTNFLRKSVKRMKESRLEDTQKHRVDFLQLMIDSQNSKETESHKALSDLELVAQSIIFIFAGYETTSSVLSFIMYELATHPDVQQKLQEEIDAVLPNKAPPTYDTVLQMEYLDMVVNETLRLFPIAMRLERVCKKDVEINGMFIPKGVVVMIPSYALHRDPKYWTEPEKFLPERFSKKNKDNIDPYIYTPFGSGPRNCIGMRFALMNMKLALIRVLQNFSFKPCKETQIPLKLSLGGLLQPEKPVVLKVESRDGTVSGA
Outline: (§1)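 Luminescent P450-Glo format: compounds preincubated 15 min with enzyme and luciferin substrate, reaction run 30-45 min after NADPH regeneration solution. Intraplate controls: ketoconazole for CYP3A4 and CYP2C19, sulfaphenazole for CYP2C9.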

[3] = molecular target: Cytochrome P450 2D6 (Homo sapiens) (UniProt P10635); assay: qHTS for inhibitors of CYP2D6 against the NCATS DSHEA and TCM libraries (AID 1919972; active = well fitted curve in the direction sought with a large enough effect; an effect the other way counts as inactive or inconclusive; note: % is set by controls: 0 for no effect and ±100 for the full control effect); conditions: CYP2D6 enzymatic inhibition, luminescence qHTS; series mostly up to 34.1 µM
Cytochrome P450 2D6 (Homo sapiens), sequence (P10635 whole entry, looked up): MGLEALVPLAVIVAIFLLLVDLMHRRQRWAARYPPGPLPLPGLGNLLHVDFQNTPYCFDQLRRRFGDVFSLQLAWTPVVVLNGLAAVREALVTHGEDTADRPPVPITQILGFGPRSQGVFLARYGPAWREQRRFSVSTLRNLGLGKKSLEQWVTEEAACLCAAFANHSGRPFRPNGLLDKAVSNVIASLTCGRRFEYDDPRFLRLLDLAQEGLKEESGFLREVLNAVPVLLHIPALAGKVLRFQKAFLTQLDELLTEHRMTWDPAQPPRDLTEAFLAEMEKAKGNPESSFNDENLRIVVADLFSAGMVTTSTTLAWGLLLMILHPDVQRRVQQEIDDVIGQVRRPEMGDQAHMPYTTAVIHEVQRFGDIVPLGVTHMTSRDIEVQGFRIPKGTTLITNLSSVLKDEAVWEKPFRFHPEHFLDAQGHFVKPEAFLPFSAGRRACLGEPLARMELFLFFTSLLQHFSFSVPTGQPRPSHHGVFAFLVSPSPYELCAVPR
Outline: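 Luminescent P450-Glo read-out of CYP2D6 turnover of a luciferin substrate after NADPH-driven reaction of 30-45 min at room temperature. Compounds were first preincubated 15 min with enzyme at titrated concentrations; quinidine was the intraplate control.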

[4] = molecular target: Cytochrome P450 2C19 (Homo sapiens) (UniProt P33261); assay: qHTS for inhibitors of CYP2C19 against the NCATS DSHEA and TCM libraries (AID 1919974; active = well fitted curve in the direction sought with a large enough effect; an effect the other way counts as inactive or inconclusive;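 note: luminescence from luciferin released by CYP2C19 oxidation of a pro-luciferin substrate; potency is the fitted concentration of half-maximal effect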); conditions: CYP2C19 enzyme inhibition, luminescence qHTS
Cytochrome P450 2C19 (Homo sapiens), sequence (P33261 whole entry, looked up): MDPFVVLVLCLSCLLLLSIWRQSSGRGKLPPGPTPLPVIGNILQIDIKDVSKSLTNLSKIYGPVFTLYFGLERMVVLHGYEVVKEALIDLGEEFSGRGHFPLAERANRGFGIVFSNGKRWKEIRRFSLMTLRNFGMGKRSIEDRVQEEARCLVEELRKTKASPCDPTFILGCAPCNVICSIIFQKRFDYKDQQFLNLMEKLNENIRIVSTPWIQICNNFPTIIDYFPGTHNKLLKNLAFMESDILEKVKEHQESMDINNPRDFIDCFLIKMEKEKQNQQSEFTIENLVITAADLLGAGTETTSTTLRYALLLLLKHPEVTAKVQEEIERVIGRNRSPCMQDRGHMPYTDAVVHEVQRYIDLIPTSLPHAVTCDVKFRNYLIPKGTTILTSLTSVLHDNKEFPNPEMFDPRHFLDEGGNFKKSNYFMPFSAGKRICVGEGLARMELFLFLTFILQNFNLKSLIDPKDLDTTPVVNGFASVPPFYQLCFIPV
Outline: as §1

[5] = KB-3-1 P-gp reporter qHTS against the NCATS DSHEA and TCM libraries (AID 1919975; active = well fitted curve in the direction sought with a large enough effect; an effect the other way counts as inactive or inconclusive; note: 0% is about no effect); conditions: KB-3-1 parental cells, CellTiter-Glo luminescence viability, 72 h; series mostly up to 26.1 µM
Outline: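 Parental KB-3-1 human cervical adenocarcinoma cells (500 cells/well, DMEM + 10% FBS) were treated with substances for ~72 h at 37C; viability was read by CellTiter-Glo luminescence.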

[6] = qHTS Counterscreen for compound interference against the NCATS DSHEA and TCM libraries (AID 1919978; active = well fitted curve in the direction sought with a large enough effect; an effect the other way counts as inactive or inconclusive; note: % of control where 0% means no effect); conditions: firefly luciferase detection reagent interference, luminescence
Outline: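 D-luciferin (1 uM final) or 100 mM potassium phosphate buffer alone was preincubated 15 min at RT with compounds (19.5 nM to 39.8 uM final). Luciferin detection reagent was then added and luminescence read after 30 min at RT.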

[7] = Dual reporter qHTS for agonist of Pregnane X Receptor (hPXR) against the NCATS DSHEA and TCM libraries: Fluorescence readout (AID 1920058; active = well fitted curve in the direction sought with a large enough effect; an effect the other way counts as inactive or inconclusive; note: 0% is about no effect); conditions: PXR dual reporter cells; series mostly up to 40 µM
Outline: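 hPXR-Luc HepG2 cells, 2000/well in charcoal-stripped serum, attached 5 h, dosed for ~24 h at 37 °C. Fluorescence read is CellTiter-Fluor viability (Ex/Em 405/540 nm); rifampicin positive, tetraoctyl ammonium bromide (92 µM) cytotoxicity controls.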

[8] = molecular target: Nuclear receptor subfamily 1 group I member 2 (Homo sapiens) (UniProt O75469); assay: Dual reporter qHTS for antagonist of Pregnane X Receptor (hPXR) against the NCATS DSHEA and TCM libraries: Luminescence Readout (AID 1920060; active = well fitted curve in the direction sought with a large enough effect; an effect the other way counts as inactive or inconclusive;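 note: HepG2 cells carrying hPXR luciferase reporter stimulated with rifampicin at 2 µM; 0% is about no effect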); conditions: hPXR dual reporter cells, luciferase luminescence, antagonist mode; series mostly up to 40 µM
Nuclear receptor subfamily 1 group I member 2 (Homo sapiens), sequence (O75469 whole entry, looked up): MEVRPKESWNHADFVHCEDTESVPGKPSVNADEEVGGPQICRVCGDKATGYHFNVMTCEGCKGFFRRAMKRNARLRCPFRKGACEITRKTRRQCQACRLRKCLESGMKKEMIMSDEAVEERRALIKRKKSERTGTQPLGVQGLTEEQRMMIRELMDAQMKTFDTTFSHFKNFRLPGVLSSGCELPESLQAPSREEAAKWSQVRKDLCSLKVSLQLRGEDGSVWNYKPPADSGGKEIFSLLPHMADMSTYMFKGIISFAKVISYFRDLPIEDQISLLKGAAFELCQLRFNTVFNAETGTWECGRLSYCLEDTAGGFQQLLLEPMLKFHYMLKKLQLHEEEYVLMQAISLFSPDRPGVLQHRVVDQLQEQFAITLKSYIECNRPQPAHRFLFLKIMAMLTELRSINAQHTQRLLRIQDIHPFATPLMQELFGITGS
Outline: (§2)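 HepG2 hPXR-Luc, 2000 cells/well, charcoal-stripped FBS medium; 5 h attach; RIF 2 uM final; 24 h 37C/5% CO2; CellTiter-Fluor 1 h, fluor 405/540; ONE-Glo 30 min RT, lum.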

[9] = Dual reporter qHTS for antagonist of Pregnane X Receptor (hPXR) against the NCATS DSHEA and TCM libraries: Fluorescence Readout (AID 1920061; active = well fitted curve in the direction sought with a large enough effect; an effect the other way counts as inactive or inconclusive; note: 0% is about no effect); conditions: PXR dual reporter cells, antagonist mode; series mostly up to 40 µM
Outline: as §2

[10] = measured here: PEO1 parental Z-AUC

For `CCOC(=O)N1CCN(/[N+]([O-])=N/Oc2ccc([N+](=O)[O-])cc2[N+](=O)[O-])CC1`, the Z-AUC [1] was 1.46 (inactive), the Z-AUC [1, 10] was 1.72 and the Z-AUC ([1]; measured here: PEO4 Z-AUC) was 1.39.

With `CC1(C)[C@@H](O)CC[C@]2(C)[C@H]3C(=O)C=C4[C@@H]5C[C@@](C)(C(=O)O)CC[C@]5(C)CC[C@@]4(C)[C@]3(C)CC[C@@H]12` the Z-AUC [1] was 0.796 (inactive), the Z-AUC [1, 10] was 1.38 and the Z-AUC ([1]; measured here: PEO4 Z-AUC) was 0.997.

In the case of `COc1cc(SC)ccc1C(=O)N1CCC(Cc2ccccc2)CC1`, the Z-AUC [1] is reported as 0.323 (inactive), the Z-AUC [1, 10] is reported as 1.42 and the Z-AUC ([1]; measured here: PEO4 Z-AUC) is reported as 1.59.

In the case of `O=C(Nc1ccc2c(c1)CCN(Cc1ncn[nH]1)C2)c1ccccc1-c1ccc(C(F)(F)F)cc1`, the Z-AUC [1] is reported as -0.0591 (inactive), the Z-AUC [1, 10] is reported as -0.291 and the Z-AUC ([1]; measured here: PEO4 Z-AUC) is reported as 0.47.

In the case of `CCNC(=O)[C@H]1O[C@@H](n2cnc3c(N)nc(NCCc4ccc(CCC(=O)O)cc4)nc32)[C@H](O)[C@@H]1O`, the Z-AUC [1] is reported as 1.44 (inactive), the Z-AUC [1, 10] is reported as 0.917 and the Z-AUC ([1]; measured here: PEO4 Z-AUC) is reported as 1.15.

With `C[N+]1(C)C2CC(OC(=O)[C@H](CO)c3ccccc3)CC1C1OC12` (stereo not given in full) the Z-AUC [1] was 1.57 (inactive), the Z-AUC [1, 10] was 1.91 and the Z-AUC ([1]; measured here: PEO4 Z-AUC) was 2.01.

With `C=CCc1cccc(/C=N/NC(=O)CN2CCN(Cc3ccccc3)CC2)c1O` the Z-AUC [1] was 0.78 (inactive), the Z-AUC [1, 10] was 0.857 and the Z-AUC ([1]; measured here: PEO4 Z-AUC) was 0.395.

In the case of `C[S+](CC[C@H](N)C(=O)O)C[C@H]1O[C@@H](n2cnc3c(N)ncnc32)[C@H](O)[C@@H]1O` (stereo not given in full), the outcome [2] is reported as “inactive”, the outcome [3] is reported as “inactive” and the Potency [4] is reported as 3.98 µM (active). For the same compound, the outcome [5] was “inactive”, the max response [6] was -4.63% (inactive) and the outcome [7] was “inactive”. For the same compound, the outcome [8] was “inactive” and the outcome [9] was “inactive”.

In the case of `O=C1NC(=O)/C(=C/c2ccc3nccnc3c2)S1`, the Z-AUC [1] is reported as 1.93 (inactive), the Z-AUC [1, 10] is reported as 0.559 and the Z-AUC ([1]; measured here: PEO4 Z-AUC) is reported as 0.611.

For `COc1ccc(/C=C/C(=O)Nc2ccccc2C(=O)O)cc1OC`, the Z-AUC [1] was 1.02 (inactive), the Z-AUC [1, 10] was 1.51 and the Z-AUC ([1]; measured here: PEO4 Z-AUC) was 0.971.
